# What was measured:
# Experiment in all cases: PBM binding z-score (relative to random genomic background probes); higher = stronger binding; sequences stand for … in GC…GCGATTGACAGCGTAGAATGAAGG
# [1] = system: PPARg:RXRa DBDmut IVT, anti-RXR (DBD mutation: RXRa K156A/R161A, NR concentration 270 nM, RXRa partner concentration 90 nM)
# Procedure, shortened: (§1)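 Each nuclear receptor dimer, without ligand, was incubated for 1 h on custom Agilent 4×180K protein-binding microarrays. Binding was detected with antibodies against each partner (one per run), and scanned fluorescence was regression-normalized. The binding z-scores are referenced to random human genomic background probes.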
# [2] = system: PPARg:RXRa IVT, anti-PPARg (NR concentration 270 nM, RXRa partner concentration 90 nM)
# Procedure, shortened: as §1
# [3] = system: PPARg DBDmut:RXRa IVT, anti-PPARg (DBD mutation: PPARg1 K132A/R137A, NR concentration 270 nM, RXRa partner concentration 90 nM)
# Procedure, shortened: as §1
# [4] = system: PPARg DBDmut IVT, anti-PPARg (DBD mutation: PPARg1 K132A/R137A, NR concentration 270 nM)
# Procedure, shortened: as §1
# [5] = system: PPARg homodimer (NR concentration 180 nM)
# Procedure, shortened: as §1
# [6] = system: PXR:RXRa (NR concentration 270 nM, RXRa partner concentration 90 nM)
# Procedure, shortened: as §1
# [7] = system: PXR homodimer (NR concentration 270 nM)
# Procedure, shortened: as §1
# [8] = system: RARa:RXR (NR concentration 270 nM, RXRa partner concentration 90 nM)
# Procedure, shortened: as §1
# [9] = system: RARa homodimer (NR concentration 270 nM)
# Procedure, shortened: as §1
# [10] = system: RARb:RXRa (NR concentration 270 nM, RXRa partner concentration 90 nM)
# Procedure, shortened: as §1
# [11] = system: RARb homodimer (NR concentration 270 nM)
# Procedure, shortened: as §1
# [12] = system: RARg:RXRa (NR concentration 270 nM, RXRa partner concentration 90 nM)
# Procedure, shortened: as §1
# [13] = system: RARg homodimer (NR concentration 270 nM)
# Procedure, shortened: as §1
# [14] = system: RXRa DBDmut IVT, anti-RXR (DBD mutation: RXRa K156A/R161A, NR concentration 90 nM)
# Procedure, shortened: as §1
# [15] = system: RXRa homodimer (NR concentration 180 nM)
# Procedure, shortened: as §1
# [16] = system: THRa:RXRa (NR concentration 90 nM, RXRa partner concentration 90 nM)
# Procedure, shortened: as §1
# [17] = system: THRa homodimer (NR concentration 90 nM)
# Procedure, shortened: as §1
# [18] = system: VDR homodimer (NR concentration 270 nM)
# Procedure, shortened: as §1
Sequence,PBM binding z-score [1],PBM binding z-score [2],PBM binding z-score [3],PBM binding z-score [4],PBM binding z-score [5],PBM binding z-score [6],PBM binding z-score [7],PBM binding z-score [8],PBM binding z-score [9],PBM binding z-score [10],PBM binding z-score [11],PBM binding z-score [12],PBM binding z-score [13],PBM binding z-score [14],PBM binding z-score [15],PBM binding z-score [16],PBM binding z-score [17],PBM binding z-score [18]
CTCGAAAGGTCGGTTGGGGTGAGTATACGGATAA,0.404,1.47,0.0444,1.01,1.6,3.44,0.962,2.76,0.684,3.31,2.88,3,2.42,1.18,2.69,4.95,1.86,1.55
GCTGATAGGTCAACTGATGGTCAGCTAAAGCTCG,3.71,3.35,-0.33,-0.713,4.6,3,-0.565,4.46,1.39,4.48,3.72,6.23,6.12,1.65,4.91,2.55,-0.713,-0.0716
ATCGAAAGGTCGAGCTGAGTATAGAGAAAGGGAA,-0.357,1.22,1.33,0.108,0.956,2.5,-0.467,2.89,0.139,3.94,1.8,4.17,3.96,0.849,4.35,1.96,-0.857,0.148
ATATGTAGGTTAGCTGGGGTCAATCAGACTAGGC,6.88,6.36,2.08,1.26,2.34,6,1.44,5.08,1.21,3.04,3.82,4.3,3.37,1.26,5.42,5.12,2.82,3.44
CATACAGGGTCAGCTAGGGCAGAGTAGGGACGGC,1.09,2.7,1.4,-0.307,2.1,2.54,0.343,3.11,0.618,4.28,3.44,4.4,4.87,1.33,4.24,3.69,0.984,2.1
TAGCGTAGGTCATGGGCCAGTATACCACGCGAAC,0.846,2.41,-0.196,0.0667,0.862,2.19,-0.726,3.4,-0.444,3.9,2.74,4.61,4.67,-0.189,4.73,2.38,-0.142,0.0635
ACTATTAGTTGAGCCGAGGGCAACCGATAGGTTG,-0.387,0.273,0.194,-0.123,-0.122,1.43,0.308,0.433,0.387,1.21,1.35,0.604,0.752,0.39,0.52,2.57,0.523,0.692
CCTGGTTGGTCAAGGTCACACACGCTATAGGTAC,1.12,3.26,0.676,0.0653,3.15,4.44,2.85,4.78,2.07,4.41,4.45,4.58,4.71,1.46,4.69,4.36,4.54,3.51
CAGCCTAGGTCAGGGCCAGTATTGGAGGAACGTT,1.37,1.29,-1.49,-1.57,0.568,0.0346,-0.593,1.02,-0.698,3.35,2.67,2.91,3.91,-0.14,1.62,2,0.259,-0.444
CAAACTAGGTCACGAATGGTCAAAGTCGAATGAC,8.28,9.26,2.84,3.79,2.55,2.47,0.0543,3.22,0.681,4.62,3.87,4.77,5.18,1.61,3.82,3.74,1.51,0.784
TCACACAGGTGAAGGTAACTCAGGTACGCAGTCG,2.55,1.69,0.51,-0.435,-0.0155,0.559,-0.0288,0.898,0.414,1.15,0.561,0.746,0.701,0.879,1.18,1.4,0.16,0.257
TCTATTAGTTGATGGGCAACCGACGAGTCCGTTT,2.03,0.211,0.778,1.05,0.547,0.231,0.849,-0.171,0.633,0.125,-0.181,-0.125,-0.0889,1.49,0.101,-0.425,0.00181,0.831
AATACAGGGTTACTAGGCCAGAGTAGGTACGAAT,2.82,4.59,1.84,1.12,1.19,0.457,0.173,0.852,0.718,1.38,0.925,1.24,0.893,0.264,1.57,1.07,0.206,0.675
CGTCCTAGGTCAATGCTAGGTCAGTGAAAGCATT,3.18,3.31,-0.391,-0.333,2.76,2.57,-0.195,4.13,-0.0967,4.06,4.16,6.16,5.14,1.83,2.57,3.94,1.73,0.909
CCGACTGGGGCAAGGTTACCACAACGCACAGCCA,3.33,3.56,0.0122,-0.719,-0.214,0.24,-0.209,0.76,0.366,1.61,1.53,1.13,1.45,-0.491,1.12,1.31,0.612,-0.211
